Data on 39 molecules can be found in PubChem BioAssay (NCATS).

SMILES strings stand for the structures. Inconclusive results are not listed. Activity calls are given as the source filed them. The call rests on the fitted dose curve; in most records, active means well fitted inhibition curve with a large enough effect; inconclusive means small, poorly fitted or top-dose-only effect; inactive means flat fitted curve, though single readings scatter.
On the % scale 0 is the no-effect control and ±100 the full control effect.

Sequence of Calcium and integrin-binding protein 1 (Homo sapiens) (Q99828 whole entry, looked up): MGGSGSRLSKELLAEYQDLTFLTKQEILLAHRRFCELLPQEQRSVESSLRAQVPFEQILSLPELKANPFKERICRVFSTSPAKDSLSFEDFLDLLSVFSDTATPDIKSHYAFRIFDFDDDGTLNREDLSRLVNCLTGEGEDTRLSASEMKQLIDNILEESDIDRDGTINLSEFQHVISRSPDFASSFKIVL

The test has as its target Calcium and integrin-binding protein 1 (Homo sapiens) (UniProt Q99828). The experiment in a line: Primary qHTS for Identification of Calcium Integrin Binding Protein 1 (CIB1) Competitor (AID 1508620). Further: top concentration of the series differs between compounds. The following applies: CIB1-GST / FITC-alphaIIb peptide fluorescence polarization; series mostly up to 114 µM; activity change, negative = inhibition: at the top concentration. The method, boiled down:
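Fluorescence polarization competition: GST-tagged CIB1 (1 uM final) preincubated with compound 15 min at room temperature, then FITC-labelled alphaIIb peptide (100 nM final) added. After 15 min at room temperature, polarization read at Ex 480/Em 540.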
For orientation: Quantitative high-throughput screening tests each substance at several concentrations.
In the case of `C/C=C(\C)C(=O)O[C@@H]1[C@@H](C)[C@]2(O)[C@@H]3C=C(C)C(=O)[C@H]3CC(CO)=C[C@H]2C2C(C)(C)[C@@]21OC(=O)C(C)CC` (some centres undefined), the “activity change, negative = inhibition” value is 3.1% [at 57.7 µM] (inactive).
Then `Nc1nc(Nc2ccc3c(c2)CCC(N2CCCC2)CC3)nn1-c1cc2c(nn1)-c1ccccc1CCC2` (centres undefined), with -4.13% (inactive); and `C/C=C/[C@@H]1C=C[C@@H]2C[C@H](C)CC[C@H]2[C@]1(C)/C(O)=C1/C(=O)[C@@H](CO)N(C)C1=O`, with 4.55% [at 57.7 µM] (inactive).
Then `C[C@@H]1O[C@@H](O[C@H]2[C@H](OC(=O)[C@]34CCC(C)(C)C[C@H]3C3=CCC5[C@@]6(C)C[C@H](O)[C@H](O[C@@H]7O[C@H](CO)[C@@H](O)[C@H](O)[C@H]7O)[C@](CO)(C(=O)O)C6CC[C@@]5(C)[C@]3(C)C[C@H]4O)OC[C@H](O)[C@@H]2O)[C@H](O)[C@H](O)[C@H]1O[C@@H]1OC[C@@H](O)[C@H](O[C@@H]2OC[C@](O)(CO)[C@H]2O)[C@H]1O` (some centres undefined), with 3.47% [at 12.4 µM] (inactive).
Take `COc1ccc(C#Cc2ccc(C(=O)N3CCC[C@@H](O)C3)c(F)c2)cc1`: the “activity change, negative = inhibition” value was 4.38% (inactive).
With `CC(C)(O)/C=C/C(=O)[C@](C)(O)[C@H]1[C@H](O)C[C@@]2(C)[C@@H]3CC=C4[C@@H](C[C@H](O[C@@H]5O[C@H](CO)[C@@H](O)[C@H](O)[C@H]5O)C(=O)C4(C)C)[C@]3(C)C(=O)C[C@]12C` the figure was -0.491% [at 30.2 µM] (inactive); with `CCN(CC)C(=O)c1ccc(Nc2nc(OCC3CCCCC3)c3[nH]cnc3n2)cc1`, -6.68% (inactive).
For `C=C1C(=O)O[C@@H]2/C=C(\CO)CC/C=C(/C=O)C[C@@H](O)[C@@H]12`, the “activity change, negative = inhibition” value was -1.97% (inactive).
With `Fc1ccc(-c2cncc(CN3CCN(c4cccc5c4OCCO5)CC3)c2)cc1`, the “activity change, negative = inhibition” value was 2.44% (inactive).
Then `COc1cccc(CN(C(=O)CC(C)(C)C)[C@H]2C[C@H](C(=O)N3CCNCC3)N(Cc3ccc4c(c3)OCO4)C2)c1`, with 2.57% (inactive); and `O=c1[nH]c2ccc(C#CCN3CCC(Cc4ccccc4)CC3)cc2[nH]1`, with -3.47% (inactive); and `CC(C)C[C@@H]1NC(=O)[C@@H](Cc2ccccc2)NC(=O)C(CCCCCC(=O)C2CO2)NC(=O)[C@@H]2CCCCN2C1=O` (some centres undefined), with -5.89% [at 57.7 µM] (inactive).
With `C=CC(C)(C)c1[nH]c2ccccc2c1C[C@@H]1NC(=O)[C@H](C)NC1=O` the figure was -8.09% [at 57.7 µM] (inactive); with `Cc1nc2c(C(F)(F)F)cccc2nc1-c1ccc(-c2cccc(S(C)(=O)=O)c2)cc1`, 1.87% (inactive).
With `C=CS(=O)(=O)NC1CCN(C(=O)CNc2cc(I)c(Cl)cc2OC)CC1`, the “activity change, negative = inhibition” value is -4.38% (inactive).
Regarding `OC1(CN2CCC(COc3noc4cccc(O[C@@H]5CCOC5)c34)CC2)CCOCC1`, the “activity change, negative = inhibition” value is -2.54% (inactive).
Then `C=C1C(=O)O[C@@H]2/C=C(\CO)CC/C=C(\CO)[C@H](OC(C)=O)C(OC(=O)C(C)CC)C12` (some centres undefined), with -4.45% [at 57.7 µM] (inactive).
With `CN(C)CCn1cc(-c2ccc(F)cc2)c(-n2cccc2)n1` the figure was 2.2% (inactive); with `CC(C)[C@@H](c1ccc(C(F)(F)F)cc1CN(Cc1cc(C(F)(F)F)cc(C(F)(F)F)c1)c1nnn(C)n1)N1CCC(C(=O)O)CC1`, -10.1% (inactive).
With `COc1cc(Br)c(S(=O)(=O)Nc2ccc(Cl)c(O[C@@H]3CCN(C)C3)c2)cc1OC` the figure was 3.62% (inactive); with `O=C(NCc1ccccc1)c1ccc2c(=O)n(-c3cccc(C(F)(F)F)c3)c(=S)[nH]c2c1`, 6.99% (inactive); with `CCOC(=O)N1c2ccc(C(F)(F)F)cc2C(N(Cc2cc(C(F)(F)F)cc(C(F)(F)F)c2)C(=O)OC)CC1CC` (centres undefined), 6.77% (inactive).
For `CC[C@@H](C)[C@@H]1OC2(C=C[C@H]1C)C[C@@H]1C[C@H](C/C=C(\C)[C@H](O[C@H]3C[C@H](OC)[C@H](O[C@H]4C[C@H](OC)[C@H](NC(C)=O)[C@H](C)O4)[C@H](C)O3)[C@H](C)/C=C/C=C3\CO[C@H]4[C@H](O)C(C)=C[C@@H](C(=O)O1)[C@@]34O)O2` (some centres undefined), the “activity change, negative = inhibition” value is 0.525% [at 57.7 µM] (inactive).
Turning to `C=C(C)C1CC(O)C(C)C12CC(O)C1(C)OC1C2O` (centres undefined), the “activity change, negative = inhibition” value was -1.09% (inactive).
With `c1cc(NCCc2c[nH]c3ccccc23)cc(Nc2ccncc2)c1` the figure was -15.1% (inactive).
Regarding `CC[N+]1(C/C2=C/CCCCCC2)CCC(NC(=O)C2c3cc(Cl)ccc3Oc3ccc(Cl)cc32)CC1` (centres undefined), the “activity change, negative = inhibition” value was 5.72% (inactive).
Then `O=C(Nc1cnc(Cl)nc1)c1ccc(F)c(F)c1`, with -0.139% (inactive); and `CC#CCn1c(N2CCCC(N)C2)nc2c1c(=O)n(Cc1nc(C)c3ccccc3n1)c(=O)n2C` (centres undefined), with -6.8% (inactive); and `Cc1nc2ccc(-n3ncc(C(=O)c4cc5ccccc5[nH]4)c3N)cc2[nH]1`, with -1.7% (inactive).
With `CC(=O)Nc1nc(C)c(-c2nc(N3CCCC(O)C3)no2)s1` (centres undefined) the figure was 2.87% (inactive).
In the case of `CC(=O)Nc1cccc(Nc2ncnc(N3CCC(OCc4ccc(OC(F)(F)F)cc4)CC3)n2)c1C`, the “activity change, negative = inhibition” value is 1.08% (inactive).
For the molecule `COc1ccc(CNCc2cccc3ccccc23)cc1`, the “activity change, negative = inhibition” value was 3.27% (inactive).
Consider `CCC(C)(OC(C)=O)C(=O)O[C@H]1[C@H](OC(C)=O)[C@]2(CO)[C@H](O)[C@H](O)[C@]3(C)C(=CCC4[C@@]5(C)CC[C@H](O[C@@H]6O[C@H](C(=O)O)[C@@H](O)[C@H](O[C@@H]7OC[C@H](O)[C@H](O[C@@H]8OC[C@H](O)[C@H](O)[C@H]8O)[C@H]7O)[C@H]6O[C@@H]6O[C@H](CO)[C@@H](O)[C@H](O)[C@H]6O)C(C)(C)C5CC[C@]43C)[C@@H]2CC1(C)C` (some centres undefined), for which the activity change, negative = inhibition is 5.33% [at 12.4 µM] (inactive).
As for `COc1cc(N2CCC(N)CC2)ccc1Nc1ncc(Cl)c(-c2c[nH]c3ccccc23)n1`, the “activity change, negative = inhibition” value was -16.7% (inactive).
With `Cn1ccc(NC(=O)c2cc(Oc3ccc(C(=O)N4CCC4)c(F)c3)c3c(c2)OC(C)(C)C3)n1` the figure was 8.8% (inactive); with `CC(C)OC(=O)N1CCC(Oc2ncnc3c2cnn3-c2ccc(S(C)(=O)=O)cc2F)CC1`, 4.65% (inactive).
With `O=C(NCCCN1CCOCC1)c1cnn2c(-c3ccccc3)cc(-c3ccccc3)nc12` the figure was -4.36% (inactive).
With `CC(OC1OCCN(Cc2n[nH]c(=O)[nH]2)C1c1ccc(F)cc1)c1cc(C(F)(F)F)cc(C(F)(F)F)c1` (centres undefined) the figure was -13.4% (inactive); with `O=C(Nc1ccccc1Br)NC1CCN(c2ccc(C(F)(F)F)cn2)C1` (centres undefined), 1.17% (inactive).
